CHT PAM – allosterically activates the human high affinity choline transporter; AID 488977; Q9GZV3; B-score at 10 µM; 0.49% of 310,000 active; CHT-expressing cells, membrane potential dye, choline EC20; stronger effect = higher value; LV-AA mutant CHT in HEK293 cells;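 active means initial fluorescence not abnormally high and integrated response B-score, plate-corrected, over 3 SD above library mean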
ANO1 activ – activates or potentiates the mouse TMEM16A chloride channel | AID 623877 | HEK293 TMEM16A/YFP-H148Q/I152L, iodide quench fluorescence; stronger effect = lower value | B-score at 10 µM | Q8BHY3 | 0.3% of 340,000 active;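 active means fluorescence-ratio B-score plate-corrected deviation score at least 3 library SD below zero, with starting fluorescence score within 5 deviations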;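 further: channel opened by trigger with iodide after compound preincubation; score built on the fluorescence ratio of max minus min over baseline; more negative score means more quench and so TMEM16A activation or potentiation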
ANO1 block – mouse TMEM16A channel inhibition, primary screen; Q8BHY3; HEK293 TMEM16A/YFP iodide influx fluorescence, ionomycin; normalized B-score (activity score, 25-100; higher = stronger inhibition) at 10 µM; 1.2% of 310,000 active; AID 588511;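 active means ratio plate-corrected score three or more library SD toward inhibition, starting fluorescence score within five deviations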;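 further: score derived from kinetic fluorescence span divided by baseline fluorescence per well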
CHT inh – inhibitors of human choline transporter CHT | Q9GZV3 | CHT-expressing cells, membrane potential dye, choline response; stronger effect = lower value | B-score at 10 µM | 0.86% of 310,000 active | AID 488975;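 active means B-score over 3 SD under the library average, and starting fluorescence ratio not unusually high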;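 further: choline stimulus applied at its EC90 after an EC20 pre-addition; B-score computed on integrated fluorescence ratio after choline addition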
TMEM16A reconf – TMEM16A (mouse) chloride channel inhibition, re-confirmation; shares compounds with ANO1 block; HEK293 TMEM16A/YFP-H148Q, iodide quench fluorescence; ionomycin added to raise cell calcium; inhibition, % at 10 µM; 39% of 2,300 active;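 active means mean duplicate percent inhibition, scaled so buffer wells are 0 and the reference blocker 100, over three buffer SD above buffer mean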
TMEM16A Ca cntr – calcium mobilization counter-screen hit for TMEM16A inhibitor series; shares compounds with ANO1 block; TMEM16A/YFP HEK293, Fluo4 calcium mobilization; calcium response (% of ionomycin), % at 10 µM; 2% of 2,300 active; AID 652231;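 active means duplicate-averaged calcium signal over 20% of the ionomycin maximum, relative to buffer baseline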;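 further: each well's signal is peak minus trough fluorescence divided by its pre-addition baseline; 0% = buffer wells and 100% = ionomycin wells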
YFP-HEK293 quench – counter-screen for TMEM16A inhibitors: effect in parental YFP-HEK293 cells; shares compounds with ANO1 block; iodide YFP quench, ionomycin; YFP ratio F(max-min)/F0 at 10 µM; 2,300 tested, under 10 active; AID 652233;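 active means yellow fluorescent protein signal ratio exceeding the buffer control mean by over 5 SD of those controls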;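 further: ratio is mean of duplicate wells from kinetic YFP trace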
ClC-1 inh – selectivity of TMEM16A inhibitors: inhibition of rat ClC-1 chloride channel; shares compounds with ANO1 block; CHO ClC-1-YFP, iodide influx fluorescence quench; iodide control reads 0, buffer control 100; ratio percent, % at 10 µM; 2,300 tested, under 10 active; AID 652236;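 active means duplicate-mean ratio percent above the mean of iodide-only control wells, which defines zero, plus 5 of their SD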;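 further: higher percent means stronger block of ClC-1 iodide influx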
Target sequence (P35524 whole entry, looked up): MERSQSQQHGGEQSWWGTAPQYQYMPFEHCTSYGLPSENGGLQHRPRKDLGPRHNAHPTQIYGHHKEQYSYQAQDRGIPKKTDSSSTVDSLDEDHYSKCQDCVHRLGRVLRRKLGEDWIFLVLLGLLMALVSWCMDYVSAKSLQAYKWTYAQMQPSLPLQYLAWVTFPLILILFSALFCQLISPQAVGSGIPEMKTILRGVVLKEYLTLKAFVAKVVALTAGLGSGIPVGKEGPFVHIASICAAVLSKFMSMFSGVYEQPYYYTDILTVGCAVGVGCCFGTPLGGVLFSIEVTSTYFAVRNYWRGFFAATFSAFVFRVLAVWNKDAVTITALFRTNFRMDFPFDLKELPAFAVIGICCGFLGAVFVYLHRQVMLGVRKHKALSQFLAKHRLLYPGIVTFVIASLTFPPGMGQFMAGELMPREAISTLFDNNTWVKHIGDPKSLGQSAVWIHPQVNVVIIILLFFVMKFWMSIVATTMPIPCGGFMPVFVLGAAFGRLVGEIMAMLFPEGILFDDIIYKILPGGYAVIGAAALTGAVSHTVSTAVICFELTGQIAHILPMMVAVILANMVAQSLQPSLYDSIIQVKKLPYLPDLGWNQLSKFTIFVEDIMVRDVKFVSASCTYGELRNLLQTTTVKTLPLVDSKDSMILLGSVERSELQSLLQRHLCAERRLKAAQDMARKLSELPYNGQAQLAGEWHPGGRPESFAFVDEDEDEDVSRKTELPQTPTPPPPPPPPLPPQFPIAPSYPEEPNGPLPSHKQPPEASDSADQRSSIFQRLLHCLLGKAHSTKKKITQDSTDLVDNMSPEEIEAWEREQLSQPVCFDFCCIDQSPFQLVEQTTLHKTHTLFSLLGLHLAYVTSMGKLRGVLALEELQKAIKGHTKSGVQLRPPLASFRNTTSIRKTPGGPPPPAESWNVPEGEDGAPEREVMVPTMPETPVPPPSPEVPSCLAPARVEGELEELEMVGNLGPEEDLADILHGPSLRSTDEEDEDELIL
* = called active by the depositor. An excerpt weighted towards active compounds, which were near 2.3% of everything screened.

`CCCc1cc(=O)n2[nH]cc(-c3ccc(Cl)cc3)c2n1` gave CHT PAM inactive, ANO1 activ inactive, ANO1 block 100*, CHT inh inactive, TMEM16A reconf inactive, TMEM16A Ca cntr inactive, YFP-HEK293 quench -0.93 and ClC-1 inh -14.
`CC1(c2ccccc2Cl)NC(=O)N(CC(=O)Nc2ccc3c(c2)OCO3)C1=O` (stereo unspecified) gave CHT PAM inactive, ANO1 activ inactive, ANO1 block inactive and CHT inh inactive.
CCOc1cc2[nH]c(=S)n(C3CC3)c(=O)c2cc1OCC was read as CHT PAM inactive, ANO1 activ inactive, ANO1 block inactive and CHT inh inactive.
COc1cccc(C(=S)N2CCCC2)c1OC was read as CHT PAM inactive, ANO1 activ inactive, ANO1 block inactive and CHT inh inactive.
Screening COc1cccc(CNC2CCCc3ccccc32)c1OC (stereo unspecified) returned CHT PAM inactive, ANO1 activ inactive, ANO1 block inactive and CHT inh inactive.
`Cc1cccc(C)c1NC(=O)CSC(=O)c1sc2ccccc2c1Cl` gave CHT PAM inactive, ANO1 activ inactive, ANO1 block inactive and CHT inh inactive.
Screening CCCCCCCCCCCC(=O)NC(C(=O)O)C(O)c1ccccc1 (stereo unspecified) returned CHT PAM inactive, ANO1 activ inactive, ANO1 block inactive and CHT inh inactive.
For O=C(Nc1ccc(Cl)c(Cl)c1)Nc1ccccc1O the results were CHT PAM inactive, ANO1 activ inactive, ANO1 block 100*, CHT inh inactive, TMEM16A reconf 22%*, TMEM16A Ca cntr inactive, YFP-HEK293 quench -1.1 and ClC-1 inh -20.
`Cc1nc(C(F)(F)F)c(C(=O)NC(=O)Nc2ccc(OC(F)(F)F)cc2)s1` gave CHT PAM inactive, ANO1 activ inactive, ANO1 block 100*, CHT inh inactive, TMEM16A reconf inactive, TMEM16A Ca cntr inactive, YFP-HEK293 quench -1.1 and ClC-1 inh 4.
Screening COc1ccc(/C=C2\N=C(c3ccccc3Cl)NC2=O)cc1 returned ANO1 activ inactive.
Screening CCOCCc1c(O)nc(SCC)[nH]c1=O returned CHT PAM inactive, ANO1 activ inactive, ANO1 block inactive and CHT inh inactive.
`CC(C)(C)c1cccc(Cn2nnc3ccccc32)c1O` gave CHT PAM inactive, ANO1 activ inactive, ANO1 block 100*, CHT inh inactive, TMEM16A reconf 24%*, TMEM16A Ca cntr inactive, YFP-HEK293 quench -1 and ClC-1 inh -25.
C#CCOCCOCCOCCNc1nc(N2CCN(C(=O)CCCCCCCCCCNC(=O)[C@@H](CCC(=O)O)n3cc(CCCCCN)nn3)CC2)nc(N2CCN(C(=O)CCCCCCCCCCNC(=O)[C@H](CO)n3cc(CCCCCN)nn3)CC2)n1 was read as CHT PAM inactive, ANO1 activ inactive, ANO1 block inactive and CHT inh inactive.
Screening Nc1nc(NC(=O)c2ccc(F)cc2)ns1 returned CHT PAM inactive, ANO1 activ inactive, ANO1 block inactive and CHT inh inactive.
Screening Cc1cc(C(=O)Cn2nnc(-c3ccc(Cl)cc3)n2)c(C)n1CC1CCCO1 (stereo unspecified) returned CHT PAM inactive, ANO1 activ inactive, ANO1 block 25*, CHT inh inactive, TMEM16A reconf 22%*, TMEM16A Ca cntr inactive, YFP-HEK293 quench -0.85 and ClC-1 inh -12.
Screening CC(NC(=O)c1ccncc1)c1ccc(Br)cc1 (stereo unspecified) returned CHT PAM inactive, ANO1 activ inactive, ANO1 block inactive and CHT inh inactive.
`COc1ccc(OCC(=O)Nc2ccc3c(c2)n(C)c(=O)n3C)cc1` gave CHT PAM inactive, ANO1 activ inactive, ANO1 block inactive and CHT inh inactive.
Screening c1coc(CNc2ncnc3c2oc2ccccc23)c1 returned CHT PAM inactive, ANO1 activ inactive, ANO1 block 100*, CHT inh inactive, TMEM16A reconf inactive, TMEM16A Ca cntr inactive, YFP-HEK293 quench -1 and ClC-1 inh -5.
CCc1ccc(C(=O)COC(=O)c2cncc(Br)c2)cc1 was read as CHT PAM inactive, ANO1 activ inactive, ANO1 block inactive and CHT inh inactive.
`COc1ccc(NC(=O)Nc2ccc([N+](=O)[O-])cc2)cn1` gave CHT PAM inactive, ANO1 activ inactive, ANO1 block inactive and CHT inh inactive.
For Cc1ccnc(NS(=O)(=O)c2ccc(NS(=O)(=O)c3ccc([N+](=O)[O-])cc3)cc2)n1 the results were CHT PAM inactive, ANO1 activ inactive, ANO1 block inactive and CHT inh inactive.
`Cc1ccc(S(=O)(=O)N(Cc2ccccc2)Cc2ccco2)cc1` gave CHT PAM inactive, ANO1 activ inactive, ANO1 block 100*, CHT inh inactive, TMEM16A reconf 28%*, TMEM16A Ca cntr inactive, YFP-HEK293 quench -1 and ClC-1 inh -8.
Screening CCCc1cc(C(=O)N2CCN(c3ccc(C(F)(F)F)cn3)CC2)sc1C returned CHT PAM inactive, ANO1 activ inactive, ANO1 block 100*, CHT inh inactive, TMEM16A reconf inactive, TMEM16A Ca cntr inactive, YFP-HEK293 quench -1.2 and ClC-1 inh -6.
For COc1ccc(NC(=O)c2cc(-c3cc(C)cc(C)c3O)n[nH]2)cc1Cl the results were CHT PAM inactive, ANO1 activ inactive, ANO1 block 100*, CHT inh inactive, TMEM16A reconf inactive, TMEM16A Ca cntr inactive, YFP-HEK293 quench -1.1 and ClC-1 inh 1.
`COC(=O)C(Cc1ccc(OC(=O)c2ccccc2Cl)cc1)N1Cc2ccccc2C1=O` (stereo unspecified) gave CHT PAM inactive, ANO1 activ inactive, ANO1 block 100*, CHT inh inactive, TMEM16A reconf inactive, TMEM16A Ca cntr inactive, YFP-HEK293 quench -1 and ClC-1 inh -5.
